# NIH3T3 tox: Cytotoxic Profiling in NIH 3T3 Cell Line of Diverse Libraries Using Quantitative High-Throughput Screening; NIH 3T3 viability, CellTiter-Glo ATP luminescence, 48-72 h; Potency, µM (series often up to 96.7 µM), most hits filed as inhibitors; 94,000 compounds, 4.3% hits; also: nearly all actives have a fitted effect of over 55% in size
#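 Cytotoxicity is measured as loss of cellular ATP: NIH 3T3 cells (400/well) are exposed to compound for 48 or 72 hr at 37 °C, then CellTiter-Glo luminescence is imaged after 10 min at room temperature.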
# HEK cytotox: Cytotoxic Profiling in HEK 293 Cell Line of Diverse Libraries Using Quantitative High-Throughput Screening; 94,000 compounds, 6.6% hits; HEK 293 viability, ATP luminescence (CellTiter-Glo), 48-72 h; Potency, µM (doses to about 115 µM), most hits filed as inhibitors; also: nearly all actives have a fitted effect of over 60% in size
#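 Cells seeded first (HEK 293, 250 cells/well), then compound added by pintool. Incubation ran 48 or 72 hr at 37 degree Celsius. CellTiter-Glo was added and luminescence imaged after 10 min at room temperature.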
# FLuc inh: Firefly luciferase inhibition profiling of diverse chemical library using quantitative high-throughput screening | Luciferin 4-monooxygenase (Photinus pyralis), P08659 | purified P. pyralis luciferase, luminescence, biochemical | Potency, µM (series often up to 115 µM), usual class: inhibitors | 76,000 compounds, 2.5% hits; also: nearly all actives have a fitted effect of over 65% in size
#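 Biochemical qHTS: compound (6-point titration) added to 10uM D-luciferin plus 10uM ATP in Tris acetate pH 7.5 buffer with Mg, Tween-20 and BSA, then purified enzyme at 10nM; light output imaged.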
# hNpr1 antagonist: Natriuretic polypeptide receptor (hNpr1) antagonism - Primary qHTS; AID 1347048, 2019; Potency, µM (titrated, usually from 46.3 µM), hits mostly inhibitors; HEK293 hNpr1 GloSensor cGMP, ANP-stimulated luminescence; 76,000 compounds, 1.6% hits; calls by dose curve; also: nearly all actives have a fitted effect of over 60% in size
# Target sequence (P16066 whole entry, looked up): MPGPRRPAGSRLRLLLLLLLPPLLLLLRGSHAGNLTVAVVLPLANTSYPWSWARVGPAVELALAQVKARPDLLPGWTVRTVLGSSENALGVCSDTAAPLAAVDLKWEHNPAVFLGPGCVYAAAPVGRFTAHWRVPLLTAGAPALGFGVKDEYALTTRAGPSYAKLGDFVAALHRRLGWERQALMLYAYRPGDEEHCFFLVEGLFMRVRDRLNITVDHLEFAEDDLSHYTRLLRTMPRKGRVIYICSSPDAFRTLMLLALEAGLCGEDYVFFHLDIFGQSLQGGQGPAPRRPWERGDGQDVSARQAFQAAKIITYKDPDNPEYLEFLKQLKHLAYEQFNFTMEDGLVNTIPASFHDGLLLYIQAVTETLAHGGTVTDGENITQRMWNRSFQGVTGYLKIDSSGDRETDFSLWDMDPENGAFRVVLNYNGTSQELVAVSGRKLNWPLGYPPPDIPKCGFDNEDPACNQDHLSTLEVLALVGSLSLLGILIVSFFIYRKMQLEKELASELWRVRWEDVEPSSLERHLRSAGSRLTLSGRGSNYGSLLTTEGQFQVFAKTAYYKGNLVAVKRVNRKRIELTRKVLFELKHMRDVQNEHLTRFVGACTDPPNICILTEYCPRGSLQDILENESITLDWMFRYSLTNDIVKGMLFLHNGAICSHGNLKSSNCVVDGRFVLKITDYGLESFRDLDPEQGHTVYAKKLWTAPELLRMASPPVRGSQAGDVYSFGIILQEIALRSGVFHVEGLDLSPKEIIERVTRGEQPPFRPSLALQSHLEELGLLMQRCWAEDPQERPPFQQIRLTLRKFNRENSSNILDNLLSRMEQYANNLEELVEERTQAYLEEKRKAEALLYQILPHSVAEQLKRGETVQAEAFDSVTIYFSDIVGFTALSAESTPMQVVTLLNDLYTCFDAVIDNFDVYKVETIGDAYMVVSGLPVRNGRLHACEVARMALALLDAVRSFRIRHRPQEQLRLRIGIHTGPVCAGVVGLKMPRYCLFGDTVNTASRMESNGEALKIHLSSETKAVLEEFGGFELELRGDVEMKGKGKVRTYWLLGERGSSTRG
#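 Compound pre-incubated 30 min at room temperature on GloSensor-loaded HEK293 cells stably carrying hNpr1 and the pGS-40F cGMP biosensor. Stimulation uses hNppA at 0.1 nM final; luminescence is taken at baseline and 20 min post-agonist.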
# GPT2 inhibitor: Primary qHTS assay for inhibitors of Glutamate pyruvate transaminase 2 (GPT2). Alanine aminotransferase 2 (Homo sapiens), Q8TD30. Recombinant GPT2, coupled pyruvate oxidase/HRP Amplex Red fluorescence. Potency, µM (doses to about 57.7 µM), most hits filed as inhibitors. 100,000 compounds, 0.25% hits; also: nearly all actives have a fitted effect of over 60% in size
#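 Fluorescence of coupled pyruvate oxidase/HRP/Amplex Red system (50uM Amplex, 30 min, dark) reports pyruvate formed by GPT2. Enzyme reaction: 10ng/uL GPT2, 2mM L-alanine, 250uM a-KG, 30 min room temperature, pH 7.5; 50uM AOA control.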
# Numbers stand for hits; n = inactive; u = inconclusive; x = no result given; ! = a repeat was not active; [ ] = another dose, or the depositor's remark. Rows were chosen to be rich in hits. Some 10% of all compounds tested hit in one or more screens of this group. Unless noted, calls follow the shape of the dose curve; as a rule, active = well fitted curve in the direction sought with a large enough effect; inconclusive = small, poorly fitted or top-dose-only effect, or another doubt; inactive = no such curve, though single readings can be large; an effect the other way counts as inactive or inconclusive.
SMILES,NIH3T3 tox,HEK cytotox,FLuc inh,hNpr1 antagonist,GPT2 inhibitor
Cc1noc(C)c1[S+](=O)([O-])N1CCCC(C(=O)N2CCC(c3nc4ncccc4[nH]3)CC2)C1 (stereo not drawn),n,n,x,x,n
Cc1cc(C(=O)N2CCOC[C@H](Oc3cnccn3)C2)c(C(F)(F)F)o1,n,n,n,n,n
COC(=O)[C@@H]1Cc2c([nH]c3ccccc23)[C@H]2C[C@H](NCCCn3ccnc3)C[C@@H](c3ccccc3F)N21,5µM,u,n,n,n
CN1CC(=O)N(c2ccc(Cl)cc2)Cc2c(NCc3ccc(F)cc3)ncnc21,u,u,n,n,n
CN1C[C@@H](NC(=O)Nc2ccc(F)cc2F)C[C@H]1c1nc(-c2ccccc2)no1,n,63µM,n,u,n
COc1ccccc1N1CCCc2ncc(C(=O)NCCc3ccccc3)cc21,u,u,n,n,n
CC(C)[C@@H]1C[C@@H]2C[C@@H](NCc3ccccc3)C[C@]2(c2ccccc2)CO1,u,79.4µM,x,x,x
COCCNC(=O)C1(C)CN(Cc2ccccc2)Cc2ccc(NCC(C)C)nc21 (stereo not drawn),22µM,40µM,n,n,n
COCCN1C(=O)[C@@H]2C[C@@H](CN2Cc2cccnc2)Oc2ccccc21,u,n,n,n,u
COCCN1Cc2ccc(NCC(C)C)nc2C(C)(C(=O)Nc2ccc(OC)cc2)C1 (stereo not drawn),45µM,u,u,n,n
CSc1cccc(NC(=O)Cn2c(N3CCOCC3)nc(C)cc2=O)c1,n,u,n,n,n
COc1ccccc1CC(=O)N1CCCc2ncc(C(=O)Nc3ccc(OC)c(OC)c3)cc21,n,u,n,n,n
CC1=C[C@@H](CNC(=O)C(C)C)[C@H](C(C)C)C[C@H]1Cc1nc2ncccc2[nH]1,u,n,n,n,n
Cc1ccc(-c2ccccc2CN2CCC(C(=O)NCC(F)(F)F)CC2)cc1Cl,u,50µM,x,x,n
CC(C)C(O)C1CCN(c2nccc(-c3cc(C(=O)O)ccn3)n2)CC1 (stereo not drawn),n,n,50.1µM,n,n
Cc1ccccc1NC(=O)Cc1c[nH]c2ncc(-c3cnn(C)c3)cc12,22.4µM,u,n,n,n
Cc1ccc(NC(=O)C2CCN(C(=O)c3ncn4c3COC(c3ccc(F)cc3)C4)CC2)c(C)c1 (stereo not drawn),n,n,35.5µM,n,n
COc1ccc(-c2ccnc(N[C@H]3CO[C@H]4[C@@H]3OC[C@@H]4NC(=O)Nc3cccc(C(F)(F)F)c3)n2)cc1,39.8µM,39.8µM,n,n,n
CC(=O)N1CCN(c2nc3c(s2)CC(C(=O)Nc2ccc(F)c(Cl)c2)CC3)CC1 (stereo not drawn),20µM,7.94µM,n,u,n
Cc1ccccc1C(=O)N1CCCC(N2C(=O)c3c(c(C)nn3-c3ccccc3)C2C(C)C)C1 (stereo not drawn),40µM,22µM,x,x,x
CCN1c2cc(C(=O)N3CCN(c4ccccc4)CC3)ccc2C(=O)N2CCCCCC21 (stereo not drawn),n,28µM,n,n,n
O=C(c1cc(-c2cccc(C(F)(F)F)c2)c2cccn2n1)N1CCCC1,u,45µM,x,x,n
COc1ccc(-c2cc(C[C@H]3CNCC[C@H]3CC(=O)NCc3ccccc3)no2)cc1,112µM,89.1µM,n,n,n
CCCn1cc(-c2ccncc2)cc1C(=O)N1CCN(c2ccccc2F)CC1,u,45µM,n,n,n
C[C@@H]1C(=O)O[C@H]2[C@H]1CC[C@@]1(C)Cc3sc(NC(=O)COc4ccccc4)nc3[C@@H](C)[C@H]21,n,u,n,n,n
SMILES,NIH3T3 tox,HEK cytotox,FLuc inh,hNpr1 antagonist,GPT2 inhibitor
O=C(Nc1ccccc1)N1CCC(CCc2nc(C3CCOCC3)no2)CC1,u,40µM,x,x,n
COc1cccc(C(=O)N2CCC3(CC2)CC(c2cccc(C(F)(F)F)c2)=NO3)c1,u,44.7µM,x,x,x
O=C(NC1CC1)c1nc(-c2ccc(Cl)cc2Cl)c2ccccn12,u,35µM,n,n,n
Cc1cccc(C)c1-c1nnc2ccc(C(=O)NCC(C)C)cn12,n,n,x,x,n
O=C(NC1CCCC1)c1cc(-c2cccc(C(F)(F)F)c2)c2cccn2n1,u,40µM,x,x,n
O=C(NC1CCN(Cc2cccc(-c3cccs3)c2)CC1)c1ccccc1,n,35µM!,x,x,n
Cc1cc(C)cc(NC(=O)Cn2c(-c3ccccc3)nc(C)c(CCO)c2=O)c1,u,31.6µM,n,n,n
COCCOC1CCN(C(C(=O)O)c2cc(C)c(OC)c(C)c2)CC1 (stereo not drawn),n,n,n,n,n[11.5 µM]
CC#CCn1cc2c3c(cccc31)[C@H](CC(C)C)N[C@H](C(=O)NCCOC)C2,u,u,n,n,u
CCCNC(=O)CCC1CCN(C(=O)c2ccccc2F)CC1,n,n,40µM,n,n
CCOc1ccc(C(=O)NC2CCN(c3cc(-c4ccc(F)cc4)[nH]n3)CC2)cc1OCC,u,40µM,n,n,n
CCCNC(=O)c1coc(COc2ccc3c(c2)C(c2cccc(C)c2)N(C(=O)C2CC2)CC3)n1 (stereo not drawn),u,12.6µM,n,u,n
COCC1CN(C(=O)Cc2ccc(OC)c(Cl)c2)CC12CCNCC2 (stereo not drawn),n,n,n,n,n
O=C(CN1CC(=O)NC1=O)NCc1noc(-c2ccc3c(c2)OCO3)n1,n,u,n,n,n
Cc1ccc(-c2cc3c(=O)n(CCNC(=O)Cc4ccc(Cl)cc4)ccn3n2)cc1C,n,n,n,n,n
COc1ccc(CN2C(=O)[C@H](OC)[C@@H]2C2=CCN(C(=O)c3cccc(C#N)c3)CC2)cc1,n,n,x,x,n
COC(=O)[C@@H]1Cc2c([nH]c3ccccc23)[C@@H]2C[C@@H](NCCCn3ccnc3)C[C@@H](c3ccc(F)c(F)c3)N12,28µM,25µM,n,n,n
Cn1cc(-c2cnc3[nH]cc(CC(=O)Nc4cccnc4)c3c2)cn1,u,n,n,n,n
O=C(c1ccn(C(F)F)n1)N1CCc2nc(-c3ccc(Cl)cc3)[nH]c2C1,u,89µM,u,n,n
COc1cccc(-c2cc(C(=O)N3CCC(C#N)CC3)c3cnn(C)c3n2)c1,n,n,x,x,x
O=C(c1ccc(F)cc1)N1CCC(Cc2nc(-c3cnccn3)no2)CC1,u,u,n,n,n
COCCN1Cc2cc(F)ccc2N(CC(O)Cc2ccccc2)CCC1=O (stereo not drawn),n,u,x,x,x
COc1ccc(-c2cc(C[C@H]3CNCC[C@H]3CC(=O)NC(C)C)no2)cc1,n,n,n,n,n
CNC(=O)[C@H]1C[C@]2(CCCCN(C)C2=O)N(C(C)=O)[C@H]1c1ccco1,n,u,x,x,x
Cc1ccc(CN2CCC(CNC(=O)NC(C)C)C2)cc1C (stereo not drawn),n,u,n,n,n

# Bioassay records (PubChem)
